Screens as filed in PubChem.
DT40 TDP1 CPT: DT40-hTDP1 cell growth loss with CPT. chicken DT40 Tdp1-/-;hTDP1 cells + 20 nM CPT, ATP luminescence, 48 h. Potency, µM (series often up to 46.2 µM), for the others: at the top dose activity change, negative = growth inhibition, most hits filed as inhibitors. AID 686979. 420,000 compounds, 12% hits; note: potency is the fitted concentration of half-maximal effect; nearly all actives have a fitted effect of over 55% in size
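Chicken DT40 Tdp1-/- cells complemented with human TDP1, 400 cells/well, exposed to compounds plus 20 nM camptothecin for at least 48 h at 37 C; viability read as ATP content by CellTiter-Glo luminescence.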
HT1080NT lethal: kills 2HG-producing HT-1080-NT fibrosarcoma cells | 360,000 compounds, 1.6% hits | HT-1080-NT fibrosarcoma viability, CellTiter-Glo ATP luminescence, 48 h | AID 686970 | Potency, µM (titrated, usually from 46.1 µM), for the others: top-dose activity, negative = less viability, hits mostly cytotoxic;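 note: NT is the 2HG producing partner of a matched IDH1 knockdown line; potency is the fitted concentration of half-maximal effect; 0% = DMSO-treated cells and -100% = media-only wells without cells; nearly all actives have a fitted effect of over 55% in size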
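750 cells/well, RPMI + 5% FBS; 2 h settle, compound pin-transfer, 48 h at 37 degrees C. CellTiter-Glo 10 min RT, luminescence. Normalized to DMSO and media-only wells.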
DT40 TDP1 no CPT: qHTS for Inhibitors of human tyrosyl-DNA phosphodiesterase 1 (TDP1): qHTS in cells in absence of CPT; DT40 Tdp1-/- hTDP1 cells, no CPT, ATP luminescence, 48 h; Potency, µM (highest dose often 46.2 µM), for the others: top-dose activity change, negative = growth inhibition, hits mostly inhibitors; 420,000 compounds, 15% hits; note: potency is the fitted concentration of half-maximal effect; nearly all actives have a fitted effect of over 55% in size
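Seeded 400 DT40-hTDP1 cells/well (vehicle DMSO, no 20 nM CPT); pinned compounds; ≥48 hr at 37 °C; CellTiter-Glo luminescence as viability measure.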
HT1080 IDH1KD tx: HT-1080 IDH1 knockdown cell toxicity (counter line). Potency, µM (series often up to 46.1 µM), without a hit: top-dose activity, negative = toxicity, hits mostly cytotoxic. HT-1080 IDH1 knockdown viability, ATP luminescence, 48 h. 360,000 compounds, 2% hits;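 note: potency is the fitted concentration of half-maximal effect; 0% = DMSO wells and -100% = cell-free medium wells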
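Using the IDH1-knockdown HT-1080 line run in the same batch and compound series as the NT line, viability after 48 h at 37 °C was determined by CellTiter-Glo luminescence and expressed as % activity.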
uPA generation: cell surface uPA generation inhibition. cell surface uPA generation assay, qHTS. Potency, µM (titrated, usually from 38.3 µM), for the others: at the top dose activity change, negative = inhibition, hits mostly inhibitors. 330,000 compounds, 0.31% hits. AID 540303; active = well fitted inhibition curve with a large enough effect; inconclusive = small, poorly fitted or top-dose-only effect; inactive = no such curve, though single readings can be large or run the other way; tested in mouse RAW 264.7 cells; note: potency is the fitted concentration of half-maximal effect; nearly all actives have a fitted effect of over 55% in size
IL-1B inflam inh: blocks inflammasome-driven IL-1 beta release. THP-1 LPS/ATP IL-1B secretion, AlphaLISA, 16 h; active compounds read low. activity change, % at 57.5 µM. 360,000 compounds, 4.7% hits. AID 743279; in the data active = activity change below about -50%; inconclusive = mostly about -30% to -49%
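Secreted IL-1B measured by AlphaLISA bead assay after 16 h compound exposure of THP-1 cells; compounds (final up to 57.5 uM) added 1 h before LPS (250 ng/mL) and ATP (1.25 mM) stimulation; lower signal means less secretion.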
* marks the source's active call; other numbers are inactive results; ? = inconclusive; · = not tested or not shown; ! = repeats disagree; [ ] = dose if it differs, or a comment. Most compounds without a hit are left out; they make up all but 19% or so of the library. Unless noted, calls come from the whole dose curve; as a rule, active = well fitted curve in the direction sought with a large enough effect; inconclusive = small, poorly fitted or top-dose-only effect, or another doubt; inactive = no such curve, though single readings can be large; an effect the other way counts as inactive or inconclusive. Unless noted, % is set by controls: 0 for no effect and ±100 for the full control effect.

SMILES	DT40 TDP1 CPT	HT1080NT lethal	DT40 TDP1 no CPT	HT1080 IDH1KD tx	uPA generation	IL-1B inflam inh
COc1ccccc1NC(=O)CN1CCN(CC(=O)Nc2cc(NC(C)=O)ccc2OC)CC1	?	4%	?	5%	-9%	-21
Cc1cc(N2CCN(c3ccccc3)CC2)n2ncnc2n1	-22%	1%	?	-3%	3%	1
CS(=O)(=O)N1CCCc2cc(C(=O)Nc3cccc(C(F)(F)F)c3)ccc21	?	·	18µM*	·	·	·
COc1ccc(-c2csc3ncnc(N4CCN(S(=O)(=O)c5ccc(C)cc5)CC4)c23)cc1	?	-3%	15µM*	-14%	11%	50
COc1ccccc1Oc1ccc(NC(=O)c2ccccc2C)cc1	?	-10%	23µM*	0%	-11%	-29
COc1ccccc1N1CCN(CCN2C(=O)C3CCCCN3C2=O)CC1 (configuration not stated)	1%	3%	-8%	9%	3%	15
CN1CCN(c2nc(-c3ccncc3)nc3ccccc23)CC1	?	?	?	?	-14%	-57*
COc1cc(OC)c(Nc2cc(C)nc3ncnn23)cc1Cl	-26%	·	?	·	·	·
CC1CCc2sc(C(=O)Nc3ccc(N4CCOCC4)cc3)cc2C1 (configuration not stated)	?	-16%	-27%	?	?	?
O=C(O)c1ccc(-n2ncc(Cl)c(Cl)c2=O)cc1	6.5µM*	5.8µM*	5.8µM*	18µM*	·	-102*
CN(Cc1ccccc1)C(=O)c1[nH]cnc1C(=O)NCC(=O)OC(C)(C)C	-11%	2%	-7%	8%	-2%	0
Cc1ccc([C@@H]2C[C@H]3[C@@H](CN2S(=O)(=O)c2ccc(C)cc2)C(=O)C[C@@H](c2ccccc2)N3S(=O)(=O)c2ccc(C)cc2)cc1	-29%	4%	-28%	-9%	·	30
Cc1ccc(O)c(N=Nc2nccs2)c1	1.2µM*	?	0.92µM*	?	2.2µM*	216
O=[N+]([O-])c1ncn(Cc2c(Cl)cccc2Cl)n1	18µM*	-2%	?	-1%	?	41
Clc1ccc2nc(-c3ccccc3)[nH]c2c1	30µM*	·	27µM*	·	·	·
Cc1ccc(NC(=O)c2ccc(CSc3ccccn3)cc2)cc1	?	-9%	23µM*	-18%	-3%	?
Cc1ccc(C(=O)NCC(=O)OCC(=O)c2ccc3ccccc3c2)cc1	-14%	·	-15%	·	·	·
CCn1nc(C)c(CNC(=O)c2ccc(OC3CCN(Cc4ccccn4)CC3)cc2)c1C	6.5µM*	?	2.9µM*	-26%	?	23
O=C(NCC1CCCO1)c1ccc2c(c1)S(=O)(=O)c1ccccc1C2=O (configuration not stated)	-15%	-3%	-23%	9%	-10%	-20
Cc1cccc(NC(=O)CSCC(=O)N(CCC(C)C)c2c(N)n(Cc3ccccc3)c(=O)[nH]c2=O)c1	8%	?	-17%	?	1%	-1
CCOC(=O)c1c(C)nc2c(c1C)/C(=N/O)CC(C)(C)C2	?	?	23µM*	-29%	2%	?
CC(=O)N1CCC(C(=O)OCc2ccccc2F)(c2ccccc2)CC1	?	?	21µM*	-8%	-9%	9
O=C(OCC(=O)N1CCc2ccccc21)[C@@H]1CC(O)CN1S(=O)(=O)c1ccc(Cl)cc1 (some centres not stated)	?	1%	?	5%	-9%	-22
N#CC1=C(N)Oc2cc(N)ccc2C1c1cccnc1 (configuration not stated)	?	-3%	16µM*	-22%	-9%	16
CC(Oc1ccc(F)cc1)C(=O)Nc1ccccc1N1CCCCC1 (configuration not stated)	?	-5%	16µM*	-1%	17%	-12
SMILES	DT40 TDP1 CPT	HT1080NT lethal	DT40 TDP1 no CPT	HT1080 IDH1KD tx	uPA generation	IL-1B inflam inh
CCN1CCN(c2ccc(S(=O)(=O)N3CCCCC3)cc2NC(=O)/C=C/c2ccc(F)cc2)CC1	?	-4%	?	-4%	-9%	?
Cc1cc(C)cc(-n2ccn(CC(=O)Nc3ccccc3F)c(=O)c2=O)c1	0%	·	-4%	·	·	·
COC(=O)[C@@]12C[C@@H](CC(=O)NCc3ccccc3)C(=O)N(Cc3ccccc3)C1=CCC(C)(C)C2	21µM*	?	?	-21%	·	-60*
CC(=O)Nc1ccc2c(c1)Cc1cc(N3C(=O)C=CC3=O)ccc1-2	1µM*	-12%	1.3µM*	?	-12%	-12
CCC(C)(C)C1CCC2(CC1)NC(=O)N(CC(=O)NCCc1ccc(OC)c(OC)c1)C2=O (configuration not stated)	?	-8%	12µM*	-16%	-5%	-27
C/C(=N\NC(=O)c1cc(Br)ccc1O)c1ccccn1	3.3µM*	?	3.7µM*	?	8%	-81*
NC(=O)c1c(NC(=O)C2c3ccccc3Oc3ccccc32)sc2c1CCCCC2	?	-7%	?	-5%	3%	15
CC(C)(C)OC(=O)C[C@@H]1C/C=C\C[C@@H](CC(=O)N(CCO)Cc2ccccc2)C(=O)NCCOC1=O	-21%	2%	-21%	-5%	19%	14
CCN(CC)c1cc2c(cc1F)c(=O)c(S(=O)(=O)c1ccc(OC)cc1)cn2Cc1ccccc1	?	·	23µM*	·	·	·
CCc1cccc(NC(=O)CN(c2ccc(C)cc2)S(=O)(=O)c2cccs2)c1	?	·	16µM*	·	·	·
